The nature of the test: qHTS drug screen for cell cycle checkpoint inhibitors in PARPi-resistant BRCA-mutant ovarian cancer cell lines. (AID 1963452). The conditions noted are these: PEO1/OlaR viability, CellTiter-Glo luminescence, 96 h, stronger effect = lower value. Put shortly: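 PEO1, PEO4 and PEO1/OlaR ovarian cancer cells, 600 per well, exposed 96 h at 37C to a dilution series. Viability read by CellTiter-Glo luminescence, normalized to DMSO and empty wells; activity summarized as Z-AUC.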

[1] abbreviates: measured here: PEO1 parental Z-AUC.

SMILES strings stand for the structures. Calls of active or inactive are those of the source. Calls come from the whole dose curve.

Regarding `CCCC1OC2C[C@@H]3[C@H]4CCC5=CC(=O)C=C[C@]5(C)[C@H]4C(O)C[C@]3(C)[C@]2(C(=O)CO)O1` (stereo partly drawn), the Z-AUC was -0.0333 (inactive). In addition, the Z-AUC under setting [1] is 0.534. Also, the Z-AUC (measured here: PEO4 Z-AUC) is -0.396.

For the molecule `COc1ccc(CCN(C)CCCOc2ccc(S(=O)(=O)c3[nH]c4ccccc4c3C(C)C)cc2)cc1OC`, the Z-AUC is -0.498 (inactive). In addition, the Z-AUC under setting [1] was found to be 0.248. In addition, the Z-AUC (measured here: PEO4 Z-AUC) came to 0.439.

In the case of `Clc1ccc(C2(c3ccc(-c4cn[nH]c4)cc3)CCNCC2)cc1`, the Z-AUC was 0.223 (inactive). Under setting [1], the Z-AUC amounted to 0.18. Further, the Z-AUC (measured here: PEO4 Z-AUC) was 0.0319.

With `CN1N=C(N)c2cn([C@@H]3O[C@H](COP(=O)(O)O)[C@@H](O)[C@@H]3O)c3ncnc1c23`, the Z-AUC is -0.375 (inactive). Further, the Z-AUC under setting [1] was -0.488. The Z-AUC (measured here: PEO4 Z-AUC) was -0.707.

For `COc1c(C)cnc(Cn2cnc3c(Cl)nc(N)nc32)c1C`, the Z-AUC is -0.301 (inactive). The Z-AUC under setting [1] was -0.874. In addition, the Z-AUC (measured here: PEO4 Z-AUC) was -0.434.

Regarding `O=C(Nc1cccc(Cl)c1)Nc1ncc(CCNc2ncnc3ccsc23)s1`, the Z-AUC was -0.664 (inactive). Further, the Z-AUC under setting [1] was -1.1. Besides, the Z-AUC (measured here: PEO4 Z-AUC) was -1.17.

Take `CC(C)C[C@H](NC(=O)c1cc2ccccc2s1)C(=O)N1CCN(C(=O)[C@H](CO)NS(=O)(=O)c2ccc(Cl)cc2Cl)CC1`: the Z-AUC is -0.613 (inactive). Besides, the Z-AUC under setting [1] is -0.17. The Z-AUC (measured here: PEO4 Z-AUC) is -1.13.

As for `O=c1[nH]nc(OCCCc2ccc(Cl)cc2)c(NCc2cccnc2)c1Br`, the Z-AUC is -1.27 (inactive). Under setting [1], the Z-AUC is -1.54. Moreover, the Z-AUC (measured here: PEO4 Z-AUC) is -1.42.

Take `COC(=O)[C@H](c1ccccc1Cl)N1CCc2sccc2C1`: the Z-AUC was 1.43 (inactive). The Z-AUC under setting [1] was found to be 1.15. Besides, the Z-AUC (measured here: PEO4 Z-AUC) was found to be 0.952.

Turning to `CN1CCN(c2cccc(Nc3nc4c(-c5ccc(S(C)(=O)=O)cc5)cccn4n3)c2)CC1`, the Z-AUC is 0.515 (inactive). Under setting [1], the Z-AUC is 0.358. The Z-AUC (measured here: PEO4 Z-AUC) was 0.131.

For `CCCCn1c(=O)n(Cc2ccccc2F)c(=O)c2[nH]c(Cc3ccc(NC(C)=O)cc3)nc21`, the Z-AUC is -0.247 (inactive). For the same molecule, the Z-AUC under setting [1] is -0.269. For the same molecule, under “measured here: PEO4 Z-AUC”, the Z-AUC is 0.0892.

For the origin of these results see PubChem BioAssay (NCATS).
